DUX4 txn inh: DUX4-mediated transcription inhibition | 293T-iDUX4 ZSCAN4-Gaussia luciferase reporter, 24 h; active compounds read low | activity change, negative = inhibition, % (concentration not given with the values) | 37,000 compounds, 0.8% hits | AID 1224904;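 active = mean inhibition of at least 10% in the main channel, exceeding the control channel by a set limit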
Large screens that a line does not name were inactive; ! = not active in a repeat. This excerpt belongs to a sample that is enriched for hits.

C[C@H](CO)N1C[C@H](C)[C@@H](CN(C)S(=O)(=O)c2cccc(C#N)c2)OCc2ccccc2-c2c(n(C)c3ccccc23)C1=O	none
CN1[C@H](C(=O)Nc2ccccc2)[C@@H](CO)[C@@H]2Cn3c(ccc(-c4ccc(F)cc4)c3=O)[C@@H]21	none
OC[C@@H]1[C@@H](c2ccc(-c3cccc(F)c3)cc2)[C@H]2CN(CCC(F)(F)F)CCCCN12	DUX4 txn inh -35
Cc1cccc(S(=O)(=O)N(C)C[C@@H]2OCc3ccccc3-c3c(n(C)c4ccccc34)C(=O)N([C@@H](C)CO)C[C@H]2C)c1	DUX4 txn inh -53
Cc1ccccc1-c1ccc(C2[C@H]3CNC[C@@H]2N3S(=O)(=O)c2cccc(F)c2)cc1 (some centres undefined)	none
O=C(Nc1cccc(F)c1)N1C[C@@H]2N[C@H](C1)C2c1ccc(-c2ccc(F)cc2)cc1 (some centres undefined)	none
C[C@@H]1CN([C@@H](C)CO)C(=O)c2c(c3ccccc3n2C)-c2ccccc2CO[C@@H]1CN(C)Cc1ccc(C(F)(F)F)cc1	DUX4 txn inh -27
O=C(c1ccccn1)N1CC2(C1)[C@H](c1ccccc1)[C@@H](CO)N2C(=O)C1CC1	none
C[C@H](CO)N1C[C@H](C)[C@H](CN(C)C(=O)c2ccc3c(c2)OCO3)Oc2ncc(/C=C/c3ccccc3)cc2C1=O	none
COc1ccc(C#Cc2ccc([C@@H]3[C@@H](CO)N4CCCCN(Cc5ccccc5F)C[C@@H]34)cc2)cc1	DUX4 txn inh -30
N#Cc1cccc(-c2ccc(C3[C@H]4CNC[C@@H]3N4Cc3cccc(-c4ccncc4)c3)cc2)c1 (some centres undefined)	none
CC(C)NC(=O)N[C@@H]1C=C[C@@H](CC(=O)NCCCN(C)C)O[C@H]1CO	none
CO[C@@H]1CN(C)C(=O)c2ccc(NC(=O)C3CCCC3)cc2OC[C@H](C)N(CCC(F)(F)F)C[C@H]1C	none
COc1ccccc1C#Cc1ccc2c(c1)[C@@H]1[C@@H](CCN1C(=O)c1cccc(F)c1)[C@H](CO)N2	none
COc1cccc(-c2ccc(C3[C@H]4CNC[C@@H]3N4S(=O)(=O)Cc3ccccc3)cc2)c1 (some centres undefined)	none
O=C(C[C@H]1CC[C@@H]2[C@H](COC[C@@H](O)CN2CC2CCCCC2)O1)NCc1ccc(Cl)cc1	none
Cc1cccc(-c2ccc(C3[C@@H]4CN(Cc5cccc(F)c5)C[C@H]3N4)cc2)c1 (some centres undefined)	DUX4 txn inh -55!
C[C@@H]1CN([C@H](C)CO)C(=O)c2c(c3ccccc3n2C)-c2ccccc2CO[C@@H]1CN(C)S(=O)(=O)CC(F)(F)F	none
CS(=O)(=O)N1CCCCN2[C@H](CO)[C@H](c3ccc(-c4cccc(C#N)c4)cc3)[C@@H]2C1	none
O=C(c1ccccc1)N1CC[C@@H]2[C@H](CO)Nc3ccc(C#Cc4cccc(F)c4)cc3[C@@H]21	DUX4 txn inh -40
CCCC#Cc1ccc([C@H]2[C@H](CO)N3CCCCN(CC4CCOCC4)C[C@@H]23)cc1	none
Cc1ccccc1-c1ccc(C2[C@H]3CNC[C@@H]2N3S(=O)(=O)c2ccc(F)cc2)cc1 (some centres undefined)	none
COc1ccc(S(=O)(=O)N2[C@@H]3CNC[C@H]2C3c2ccc(-c3cccc(OC)c3)cc2)cc1 (some centres undefined)	none
O=C([C@@H]1[C@@H](CO)[C@@H]2Cn3c(cccc3=O)[C@H]1N2CC1CC1)N1CCc2ccccc2C1	none
O=C(C[C@H]1CC[C@H]2[C@@H](COC[C@@H](O)CN2Cc2cccc(Cl)c2)O1)N1CCCCC1	none
COc1ccc2c3c(n(C)c2c1)[C@H](CO)N(C)CC31CCN(C(=O)C2CCC2)CC1	none
CCS(=O)(=O)N1CC2(CN[C@H](CO)c3c2c2ccc(OC)cc2n3C)C1	none
CCN1[C@@H]2c3ccc(C4=CCCCC4)c(=O)n3C[C@H]1[C@H](CO)[C@H]2C(=O)N1CCCCC1	none
Cn1cnc(S(=O)(=O)N2CCCCN3[C@H](CO)[C@H](c4ccc(-c5cccc(F)c5)cc4)[C@@H]3C2)c1	none
O=S(=O)(c1ccccc1)N1CCCCN2[C@H](C1)[C@@H](c1ccc(-c3ccccc3)cc1)[C@@H]2CO	none
CO[C@H](CN(C)C(=O)c1cnccn1)[C@H](C)CN([C@@H](C)CO)S(=O)(=O)c1ccccc1	none
COc1cccc(C(=O)N2C[C@H]3[C@@H](c4ccccc42)[C@@H](CO)N3C(=O)NC(C)C)c1	none
O=C(C[C@@H]1C[C@H]2c3cc(NC(=O)Nc4ccccc4F)ccc3O[C@H]2[C@@H](CO)O1)NCCc1ccccc1	DUX4 txn inh -22
O=S(=O)(c1ccc(F)cc1)N1[C@@H]2CNC[C@H]1C2c1ccc(-c2cccnc2)cc1 (some centres undefined)	none
O=C(C[C@@H]1CC[C@H]2NC[C@H](O)COC[C@@H]2O1)Nc1ccccc1	none
C[C@@H]1CN([C@H](C)CO)C(=O)c2c(c3ccccc3n2C)-c2ccccc2CO[C@H]1CN(C)Cc1cccc2c1OCCCO2	DUX4 txn inh -32
C[C@H](CO)N1C[C@H](C)[C@H](CN(C)C(=O)NC2CCCCC2)Oc2ccc(NC(=O)Nc3cccc4ccccc34)cc2C1=O	none
Cc1cccc(S(=O)(=O)N2C[C@H](O)COC[C@H]3O[C@H](CC(=O)NCc4ccc5c(c4)OCO5)CC[C@@H]32)c1	none
OC[C@H]1[C@@H](c2ccc(-c3cccc(F)c3)cc2)[C@@H]2CN(Cc3cncnc3)CCCCN12	none
CN(C)C(=O)c1cccc(-c2ccc(C3[C@H]4CNC[C@@H]3N4S(=O)(=O)Cc3ccccc3)cc2)c1 (some centres undefined)	none
COc1ccccc1CN(C)C[C@H]1OCc2ccccc2-c2c(n(C)c3ccccc23)C(=O)N([C@@H](C)CO)C[C@H]1C	none
Cc1noc(C)c1NC(=O)N(C)C[C@H]1OCc2ccccc2-c2ccccc2C(=O)N([C@@H](C)CO)C[C@H]1C	none
C[C@@H]1CN([C@H](C)CO)C(=O)c2ccccc2-c2ccccc2CO[C@@H]1CN(C)S(=O)(=O)c1cccc(F)c1	none
C[C@H]1CN([C@@H](C)CO)C(=O)CCCn2nncc2CO[C@@H]1CN(C)C(=O)Nc1ccc(C(F)(F)F)cc1	none
Cc1cccc(-c2ccc([C@@H]3[C@@H](CO)N4CCCCN(Cc5ccncc5)C[C@H]34)cc2)c1	none
O=C(c1cccc(F)c1)N1C[C@@H]2[C@H](c3ccccc31)[C@@H](CO)N2C(=O)Cc1ccccc1	none
OC[C@@H]1[C@H](c2ccc(-c3cccc(F)c3)cc2)[C@@H]2CN(Cc3cncnc3)CCCCN12	none
COCCNC(=O)C[C@H]1C[C@H]2c3cc(NC(=O)Nc4ccccc4F)ccc3O[C@H]2[C@H](CO)O1	none
N#C[C@@H]1[C@H](c2ccc(C#CCC3CCCC3)cc2)[C@@H](CO)N1C(=O)CN1CCOCC1	none
COc1ccc2c3c([nH]c2c1)[C@H](CO)N(Cc1ccccn1)CC31CN(C(C)=O)C1	none
O=C(C[C@H]1CC[C@@H]2[C@H](COC[C@@H](O)CN2Cc2nccs2)O1)NCc1ccccc1F	none
N#Cc1cccc(-c2ccc(C3[C@@H]4CN(S(=O)(=O)Cc5ccccc5)C[C@H]3N4)cc2)c1 (some centres undefined)	DUX4 txn inh -41
CCCNC(=O)N1CC2(CCN(C(=O)Nc3cccc(F)c3)CC2)c2c(n(C)c3cc(OC)ccc23)[C@H]1CO	none
C[C@H](C(=O)N(C)C[C@@H]1OCc2ccccc2-c2ccccc2C(=O)N([C@H](C)CO)C[C@H]1C)c1ccccc1	none
COc1ccc(C#Cc2ccc([C@H]3[C@H](CO)N4CCCCN(Cc5ccccc5F)C[C@@H]34)cc2)cc1	DUX4 txn inh -21
O=C(C[C@@H]1CC[C@H](NC(=O)c2ccccn2)[C@H](CO)O1)NCc1cc(F)cc(F)c1	none
CCCNC(=O)N1C[C@@H](C)[C@@H](OC)CN(C)C(=O)c2cc(NC(C)=O)ccc2OC[C@H]1C	none
O=C(c1ccc2c(c1)OCO2)N1CC[C@@H]2[C@H](CO)Nc3ccc(C#Cc4ccccc4)cc3[C@@H]21	DUX4 txn inh -54
CCCNC(=O)N1CC2(CCN(C(=O)COC)CC2)c2c(n(C)c3cc(OC)ccc23)[C@H]1CO	none
OC[C@@H]1[C@@H](c2ccc(C#Cc3ccccc3F)cc2)[C@@H]2CN(Cc3cncnc3)CCCCN12	none
